Activity calls are given as the source filed them.

The target in one assay is Albumin (Bos taurus) (UniProt P02769). Kind of assay: compounds binding labelled BSA control protein – biochemical, small-molecule microarray, Alexa647 label, 635/667 nm fluorescence, artefact control for SMM control protein annotation, profiling panel (AID 1118).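 Further: score merges 667 nm emission intensity and signal-to-noise per printed compound spot.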 The following applies: BSA-A647 binding, fluorescence 635 nm, higher = more signal.
Chain of Albumin (Bos taurus) (P02769 whole entry, looked up): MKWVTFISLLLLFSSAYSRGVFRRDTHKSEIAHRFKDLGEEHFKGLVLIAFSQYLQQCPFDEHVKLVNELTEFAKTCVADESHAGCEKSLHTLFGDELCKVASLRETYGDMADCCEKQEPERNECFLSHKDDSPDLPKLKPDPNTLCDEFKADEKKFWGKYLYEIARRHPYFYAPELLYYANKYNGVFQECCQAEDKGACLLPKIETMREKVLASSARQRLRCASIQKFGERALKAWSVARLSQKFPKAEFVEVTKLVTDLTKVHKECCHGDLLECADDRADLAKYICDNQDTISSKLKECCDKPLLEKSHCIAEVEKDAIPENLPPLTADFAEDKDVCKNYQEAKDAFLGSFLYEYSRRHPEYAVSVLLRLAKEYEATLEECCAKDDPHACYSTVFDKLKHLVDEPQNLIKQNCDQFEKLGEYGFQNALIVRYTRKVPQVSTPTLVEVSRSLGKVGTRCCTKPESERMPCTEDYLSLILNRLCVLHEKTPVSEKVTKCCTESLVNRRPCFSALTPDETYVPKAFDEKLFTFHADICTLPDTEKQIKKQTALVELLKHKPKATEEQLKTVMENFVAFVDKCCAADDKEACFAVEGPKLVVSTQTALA
The nature of assay [1]: probe aXIP binding to arrayed compounds – biochemical, NeuroSMM set, 635/667 nm fluorescence, primary screen (AID 1119).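 Further: probe is the protein aXip251-270 applied at 1 µg/mL to compound-printed slides; binding of probe to printed compounds measured as 667 nm fluorescence plus signal to noise.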 Conditions: small-molecule microarray, higher = more signal, called active from +8 up or from −8 down.
A short description of assay [2]: probe aNOTCH3 binding on compound microarray – biochemical, small-molecule microarray, 635/667 nm fluorescence, primary screen (AID 1120).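 Further: probe is a biotin-tagged antibody raised against NOTCH3 rather than NOTCH3 protein; score merges spot fluorescence near 667 nm with spot signal to noise.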 The following applies: higher = more signal.
A short description of assay [3]: probe aNOTCH2 binding on compound microarray – biochemical, small-molecule microarray, 635/667 nm fluorescence, primary screen (AID 1121).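 Further: score merges feature fluorescence read at 667 nm with its signal to noise.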 The following applies: higher = more signal.
Assay [4] deals with Carbonic anhydrase 2 (Homo sapiens) (UniProt P00918). The assay can be described thus: compounds binding carbonic anhydrase 2 – biochemical, small-molecule microarray, Alexa647-labelled CAII, profiling panel (AID 1122). The following applies: CAII-A647 binding fluorescence, higher = more signal.
Assay [5] in a line: COS7 lysate on small-molecule microarray, probe aHis, 635 nm (AID 1123).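 Further: z-score combines 667nm fluorescence intensity with signal-to-noise per printed compound spot.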 The following applies: COS7 cell lysate, fluorescence, higher = more signal.
The nature of assay [6]: probe aLAP1 signal on lysate-treated microarray – cell lysate, small-molecule microarray, COS7 lysate, primary screen (AID 1124).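 Further: lysate comes from COS7 cells expressing LAP1 and is applied at 0.3 µg/mL; score merges spot fluorescence near 667 nm with signal-to-noise over triplicate slides.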 The following applies: probe aLAP1, fluorescence, higher = more signal.
The next assay has as its system Sam68 (KHDRBS1). The assay can be described thus: compounds binding KHDRBS1 protein – biochemical, small-molecule microarray, 635 nm fluorescence, primary screen (AID 1125).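 Further: score merges 667 nm channel intensity with signal to noise over triplicate slides.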 The following applies: higher = more signal.
Assay [7] deals with Chordin-like protein 2 (CHRDL2). The assay can be described thus: compounds binding chordin-like 2 – biochemical, small-molecule microarray, 635 nm fluorescence, primary screen (AID 1126).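 Further: printed compound slides probed with Chrdl2 protein at 4 µg/mL for 1 h at 4 C; score merges 667 nm emission intensity with signal to noise over three replicate slides.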 Conditions: fluorescence 635 nm, higher = more signal.
The target in assay [8] is Concanavalin-A (Canavalia ensiformis) (UniProt P02866). Kind of assay: compounds binding concanavalin A lectin – biochemical, small-molecule microarray, Alexa647 label, 635 nm, artefact control for SMM control protein annotation, primary screen (AID 1127).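 Further: z combines 667 nm emission intensity with signal-to-noise across three replicate slides.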 Conditions: ConA-A647 binding fluorescence, higher = more signal.
Chain of Concanavalin-A (Canavalia ensiformis) (P02866 whole entry, looked up): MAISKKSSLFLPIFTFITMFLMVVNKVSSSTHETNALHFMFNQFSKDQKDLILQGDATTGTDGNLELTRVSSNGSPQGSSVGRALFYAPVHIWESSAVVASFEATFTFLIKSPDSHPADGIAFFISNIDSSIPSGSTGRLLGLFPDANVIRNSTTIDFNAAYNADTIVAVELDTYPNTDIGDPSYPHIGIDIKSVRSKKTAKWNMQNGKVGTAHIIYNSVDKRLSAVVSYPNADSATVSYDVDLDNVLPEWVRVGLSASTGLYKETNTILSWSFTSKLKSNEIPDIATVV

With `O=C1C[C@@H](O)[C@@H](O)[C@@H]2[C@@H]3C(=O)N(Cc4ccc5c(c4)OCO5)C(=O)[C@@H]3CC[C@H]12`, the composite z-score with Albumin (Bos taurus) was 0.272; in [2] it was -0.16; in assay [3] it was -0.186; in assay [4] it was -0.126; in assay [5], -0.254; in assay [6], -0.225. Further, the composite z-score in the assay on Sam68 (KHDRBS1) was found to be 0.416; in [7], 0.356; in [8], 0.717. The composite Z-score in assay [1] is 0.0723 (inactive).
Regarding `O=C(NN=C1C[C@@H](O)[C@@H](O)[C@@H]2[C@@H]3C(=O)N(C4CCCCC4)C(=O)[C@@H]3CC[C@H]12)OCc1ccccc1`, the composite z-score is 0.885 with Albumin (Bos taurus); 0.273 in assay [2]; 0.179 in [3]; 0.0928 in [4]; 0.206 in assay [5]; 0.947 in [6]. Moreover, the figures for the composite z-score (in the assay with Sam68 (KHDRBS1); in [7]; in assay [8]) were -0.337, 0.209 and -0.465, respectively. The composite Z-score in assay [1] is -0.229 (inactive).
With `O=c1n(Cc2cc3c(cc2Cl)OCO3)c(=O)n2n1CC[C@@H]1C(=NOC[C@@H](O)COCc3ccco3)[C@H]3O[C@H]3[C@@H](O)[C@@H]12`, the composite z-score was -0.0922 with Albumin (Bos taurus); -0.0841 in assay [2]; -0.0974 in [3]; 0.351 in assay [4]; -0.0175 in assay [5]; 0.0735 in assay [6]. Further, the composite z-score came to 0.175 with Sam68 (KHDRBS1), 0.57 in [7] and 0.392 in [8]. Moreover, the composite Z-score in assay [1] is -0.263 (inactive).
Turning to `COC(=O)CC=C[C@@H](C)[C@@H](C=NOC[C@H]1O[C@H](c2ccccc2)C=C[C@@H]1Oc1ccc(OC)cc1)NS(=O)(=O)c1ccc(C)cc1`, the composite z-score was -0.453 with Albumin (Bos taurus); -0.196 in [2]; -0.138 in [3]; -0.648 in assay [4]; -0.588 in [5]; -0.689 in assay [6]. Besides, the composite z-score in the assay on Sam68 (KHDRBS1) is -1.18; in assay [7], 0.156; in assay [8], -2.02. The composite Z-score in assay [1] was -0.769 (inactive).
For the molecule `CC(C)=CCCC(C)=CCON=C1C[C@@H](O)[C@@H](O)[C@@H]2[C@@H]3C(=O)N(c4cccc(Oc5ccccc5)c4)C(=O)[C@@H]3CC[C@@H]12`, the composite z-score in the assay with Albumin (Bos taurus) is 0.633; in [2] it was -0.0026; in [3] it was -0.0686; in [4] it was 0.112; in assay [5], 0.956; in assay [6], -0.0676. Besides, the composite z-score in the assay with Sam68 (KHDRBS1) is 0.877; in [7], 0.418; in assay [8], 0.0876. Further, in assay [1], the composite Z-score was -0.174 (inactive).
Regarding `CC(CCN1CCCCc2nc(C)c(C)cc21)=NO[C@@H](C)c1cn([C@H](CO)Cc2ccccc2)nn1`, the composite z-score with Albumin (Bos taurus) is 0.779; in [2] it was 0.0833; in assay [3], -0.14; in [4], 0.464; in [5] it was -0.01; in assay [6], -0.248. Moreover, the composite z-score is 0.719 in the assay on Sam68 (KHDRBS1), 0.953 in [7] and 0.249 in assay [8]. In addition, in assay [1], the composite Z-score is 0.364 (inactive).
For the molecule `COC(=O)CC=C[C@@H](C)[C@@H](C=NO[C@H](C)c1cn([C@H](CO)Cc2ccccc2)nn1)NS(=O)(=O)c1ccc(C)cc1`, the composite z-score in the assay with Albumin (Bos taurus) was 0.749; in assay [2] it was 0.0242; in assay [3], -0.118; in assay [4] it was -0.276; in assay [5], -0.0104; in [6] it was 0.78. The composite z-score in the assay with Sam68 (KHDRBS1) stood at 0.566; in assay [7], 0.437; in assay [8], 0.837. The composite Z-score in assay [1] was 0.863 (inactive).
With `CO[C@H]1COC(=O)CC=C[C@H](C)[C@@H](OC)COC(=O)[C@@H](C)COC(=O)CC=C[C@@H]1C`, the composite z-score with Albumin (Bos taurus) was -0.93; in assay [2] it was -0.0647; in assay [3] it was -0.146; in assay [4], -0.535; in assay [5], -0.25; in assay [6] it was -0.145. Moreover, the composite z-score in the assay with Sam68 (KHDRBS1) is -0.132; in assay [7] it was 1.51; in assay [8] it was -1.85. Further, the composite Z-score in assay [1] was 0.793 (inactive).
For the molecule `COC(=O)[C@@H]1CC[C@@H](C)[C@H](c2ccc(Br)cc2)N1`, the composite z-score in the assay with Albumin (Bos taurus) is -0.0822; in assay [2] it was -0.0111; in assay [3], -0.0165; in assay [4], -0.203; in assay [5], 0.0852; in assay [6], -0.117. In addition, the composite z-score is -0.8 in the assay with Sam68 (KHDRBS1), 0.202 in assay [7] and 0.0592 in assay [8]. For the same molecule, the composite Z-score in [1] was 0.644 (inactive).
For the molecule `CC(C)=NOC[C@@H](C)[C@H](OCc1ccccc1)C(C)C`, the composite z-score is -0.0998 in the assay with Albumin (Bos taurus); -0.165 in assay [2]; -0.206 in [3]; -0.389 in assay [4]; -0.616 in assay [5]; -0.228 in assay [6]. Moreover, the composite z-score in the assay on Sam68 (KHDRBS1) is -1.61; in [7], 0.0109; in assay [8] it was -0.0651. For the same molecule, the composite Z-score in assay [1] is 0.317 (inactive).
On to `C=CC[C@@H]1C=C[C@H](ON=C(C)CCN2CCc3nc(-c4ccccc4)c(-c4ccccc4)cc3C2)[C@@H](CO)O1`, for which the composite z-score was 0.585 with Albumin (Bos taurus); -0.0362 in assay [2]; -0.0995 in [3]; 0.1 in assay [4]; 1.6 in assay [5]; -0.0995 in assay [6]. Moreover, the composite z-score in the assay with Sam68 (KHDRBS1) is 1.31; in assay [7], 0.321; in assay [8] it was 0.967. For the same molecule, the composite Z-score in assay [1] was 0.364 (inactive).
Take `COc1cc(O)c(C(=O)C=Cc2ccc3c(c2)OCO3)c(OC)c1`: the composite z-score in the assay with Albumin (Bos taurus) was 0.0618; in assay [2] it was -0.0647; in [3], -0.134; in [4], -0.337; in assay [5], -0.932; in [6] it was -0.185. The composite z-score in the assay with Sam68 (KHDRBS1) is -1.93; in assay [7], 0.102; in assay [8], 1. Moreover, in assay [1], the composite Z-score was -0.024 (inactive).
For the molecule `COC(=O)[C@H](C)NC(=O)CCC1CC(OC(=O)NCc2ccc3c(c2)OCO3)CC2(CCCC(COC(=O)NCCc3ccccc3OC)O2)O1` (stereo not given in full), the composite z-score in the assay with Albumin (Bos taurus) was 0.159; in [2], -0.125; in [3] it was -0.0646; in [4], 0.472; in assay [5], 1.36; in [6], 0.117. For the same molecule, the results for the composite z-score (with Sam68 (KHDRBS1); in assay [7]; in assay [8]) were 0.735, -0.0443 and -0.706, respectively. Besides, the composite Z-score in assay [1] was 0.0923 (inactive).

For the origin of these results see PubChem BioAssay.
